High-throughput results (PubChem)
Shown are actives, neighbours in structure and some others; about 3.7% of the full set was active somewhere.
Nrf2 inh – Nrf2 qHTS screen for inhibitors; A549 ARE-Fluc reporter, luciferase luminescence, 18-24 h; AID 504444, 2011; 360,000 tested, 2.1% active; Potency, µM (top dose mostly 46 µM), inactives show at the highest dose activity change, negative = inhibition, hits mostly inhibitors; also: potency is read from the fitted curve at half-maximal effect; % is scaled to controls: 0 for no effect and ±100 for the full control effect; nearly all actives have a fitted effect of over 60% in size
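Nrf2 function is reported as luminescence of an ARE-controlled luciferase in A549 cells. Compounds were tested at several concentrations, and a CellTiter-Fluor read on the same wells flagged cytotoxicity.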
p53 reactivation – qHTS assay for re-activators of p53 using a Luc reporter; H1299 p53-A138V BP100-luciferase reporter, luminescence, 24 h; Potency, µM (doses to about 92.2 µM), for the others: at the highest dose activity change, positive = activation, hits mostly activators; 320,000 tested, 0.063% active; AID 504706, 2011; also: potency is read from the fitted curve at half-maximal effect; % of control where 0% means no effect; nearly all actives have a fitted effect of over 45% in size
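H1299 (p53-null), stable ts p53-A138V + BP100-Luc; 1000 cells/well, Opti-MEM/10% FBS; cpd 4 pt, 1:5; 24 h, 37 deg C, 5% CO2; detection reagent 10 min RT; luminescence.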
A549 viability – Nrf2 qHTS screen for inhibitors: counterscreen for cytotoxicity | A549 ARE-Fluc cells, CellTiter-Fluor viability, 18-24 h | Potency, µM (series often up to 46 µM), for the others: at the highest dose activity change, negative = cytotoxicity, most hits filed as inhibitors | 390,000 tested, 0.16% active | AID 504648, 2011; also: potency is read from the fitted curve at half-maximal effect; % is scaled to controls: 0 for no effect and ±100 for the full control effect
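A549 ARE_Fluc cells in 5% FBS OPTI-MEM were exposed to compounds in concentration-response for 18-24 h at 37 deg C. Viability was read by CellTiter-Fluor fluorescence (Ex 405/Em 525) after 30 min, before the luciferase read.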
ClpP mod – qHTS Assay for Activators of ClpP. ATP-dependent Clp protease proteolytic subunit (Bacillus subtilis (strain 168)), P80244. purified B. subtilis ClpP, FRET peptide cleavage, 20 min. Potency, µM (top dose mostly 57.5 µM), without a hit: at the highest dose activity change, negative = active. 340,000 tested, 1.9% active. AID 651965, 2013; active = well fitted falling curve with a large enough effect; inconclusive = small, poorly fitted or top-dose-only effect; inactive = no such curve, though single readings can be large or run the other way; also: potency is read from the fitted curve at half-maximal effect; the source files actives as falling curves though it sought activators and does not explain the sign; nearly all actives have a fitted effect of over 65% in size
Target sequence (P80244 whole entry, looked up): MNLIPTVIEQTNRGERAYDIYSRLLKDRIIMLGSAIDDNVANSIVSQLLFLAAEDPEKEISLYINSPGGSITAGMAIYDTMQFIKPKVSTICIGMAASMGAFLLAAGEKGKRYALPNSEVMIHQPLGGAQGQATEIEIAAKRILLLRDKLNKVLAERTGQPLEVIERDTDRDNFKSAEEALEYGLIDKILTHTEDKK
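FRET quenching reversal measured ClpP activation: 10 microg/mL B. subtilis ClpP at pH 8 with the FRET-FV decapeptide, read at 430 nm after 320 nm excitation. The 20-min minus 0-min signal was scaled between DMSO/no-enzyme wells and ADEP (5.8 microM final).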
Nrf2 ARE act – qHTS of Nrf2 Activators | 410,000 tested, 0.31% active | AREc32 ARE-luciferase reporter (MCF7-derived line), luminescence, 24 h | AID 624171, 2012 | Potency, µM (doses to about 46.1 µM), for inactives: at the highest dose activation, usual class: activators; also: potency is read from the fitted curve at half-maximal effect; % of control where 0% means no effect; nearly all actives have a fitted effect of over 65% in size
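Luciferase luminescence (Steady-Glo, 30 min at room temperature) served as the read-out of ARE activation in AREc32 cells treated with compounds for 24 hr at 37 deg C.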
miR-21 reporter – qHTS Assay for Modulators of miRNAs and/orActivators of miR-21. 340,000 tested, under 10 active. HeLa miR-21 FLuc reporter, luciferase, 48 h. Potency, µM (series often up to 38.3 µM), inactives show at the highest dose activity change, positive = activation, usual class: activators. AID 2288, 2010;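 also: % of control where 0% means no effect; miR-21 action dims this reporter so a rising signal means less miR-21 action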
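HeLa cells stably expressing CMV-driven firefly luciferase with a downstream miR-21 binding sequence, endogenously expressing miR-21, were treated with titrations (up to about 40uM final) for 48 hours at 37 degree Celsius. Luciferase luminescence was read after lysis.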
Active calls of the source: *; ? = inconclusive; nt = no result shown; ! = not confirmed by another sample; [ ] = another dose, or the depositor's remark. Unless noted, calls follow the shape of the dose curve; as a rule, active = well fitted curve in the direction sought with a large enough effect; inconclusive = small, poorly fitted or top-dose-only effect, or another doubt; inactive = no such curve, though single readings can be large; an effect the other way counts as inactive or inconclusive.

SMILES	Nrf2 inh	p53 reactivation	A549 viability	ClpP mod	Nrf2 ARE act	miR-21 reporter
Cc1ccc(-n2c(=O)c3c4c(sc3n(Cc3cc(=O)n5ccccc5n3)c2=O)CCC4)cc1C	-5.6%[9.27 µM]	-2.3%	-1.9%	28.2µM*!	5.3%	-15.4%
C=C1CCN(C(Cc2ccccc2)C(=O)Nc2ccc(OC)cc2)S(=O)(=O)c2ccccc21 (stereo not given)	13.9%	nt	-0.7%	nt	nt	nt
Cc1[nH]n(-c2ccccc2)c(=O)c1C(=O)c1ccc(Cl)cc1	16.4µM*	?	-24.1%	nt	0.4%	26.7%
Cc1ccc(-n2nc(CO)c(C(=O)NCCCc3ccccc3)n2)cc1C	7.6%	nt	0.5%	31.6µM*	-0.4%	-9.0%
Cc1noc(-c2ccc(Cl)cc2)c1C(=O)O/N=C(\N)c1ccc(C(C)(C)C)cc1	?	-12.2%	?	-1.1%	1.9%	?
Cc1ccc(NS(=O)(=O)c2ccc3c(c2)CCN(C(=O)C(F)(F)F)C3)cc1C	?	nt	1.7%	nt	nt	nt
Cc1ccc(CNC(=O)CN2C(=O)C3CCCCN3c3ccc(C(=O)N(C)C)cc32)cc1 (stereo not given)	nt	nt	3.1%	-4.4%	-0.3%	-0.5%
CC[n+]1c(/C=C/c2cc([N+](=O)[O-])ccc2O)ccc2ccccc21	?	6.4%	-16.9%	nt	28.9%	-6.7%
CCc1c(C)nc2nncn2c1Nc1cccc(C)c1	-16.5%	nt	-0.9%	-18.1%	2.9%	-8.8%
O=C(CNc1cccc(S(=O)(=O)N2CCCC2)c1)Nc1ccc(C(F)(F)F)cc1	23.1µM*	-3.4%	-12.4%	-3.1%	-0.1%	nt
CC(=O)Nc1ccc(NC(=O)c2nc(S(=O)(=O)Cc3ccccc3)ncc2Cl)cc1	4.0%	-20.4%	2.0%	3.4%	-2.9%	?
Cn1c2cc(C#N)sc2c2cnn(Cc3ccccc3F)c(=O)c21	13.2%	nt	-3.9%	nt	nt	nt
CCOc1cc2[nH]c(=O)n(CCCCC(=O)NCc3ccco3)c(=O)c2cc1OCC	?	-5.9%	-26.8%	35.5µM*	-0.1%	0.3%
COc1cc(NC(=O)CCCSc2nc(-c3ccco3)cc(C(F)(F)F)n2)cc(OC)c1OC	?	-9.1%	-28.6%	-0.7%	5.3%	14.1%
CC(=O)Nc1nn(C)c2nc3cc(C)ccc3cc12	3.7%	13.0%	-3.4%	-0.7%	0.3%	-7.2%
Nc1c(S(=O)(=O)c2cccs2)c2nc3ccccc3nc2n1/N=C/c1cccc(O)c1	25.9µM*	-6.3%	?	2.82µM*	-0.9%	?
COc1cc(C)c(Cl)cc1S(=O)(=O)NCc1ccncc1	nt	1.0%	nt	nt	nt	10.2%
Cc1ccc(C)c(NC(=O)c2ccc(OCc3c(C)noc3C)cc2)c1	-18.8%	-3.0%	-0.8%	31.6µM*	-0.1%	nt
O=C(/C=C/c1ccc2c(c1)OCO2)NCCCN1CCOCC1	4.3%	3.3%	0.3%	15.8µM*	4.2%	-9.4%
COc1cc2cncnc2cc1OCCCCC(N)=O	nt	nt	nt	-24.4%	nt	nt
O=C(CN1C(=O)c2cccc3cccc1c23)Nc1ccccc1Br	1.6%	nt	-0.6%	1.8%	0.0%	-3.5%
Cn1nc(C(=O)Nc2cccc(Cl)c2)cc1C(=O)Nc1cccc(Cl)c1	13µM*	-0.9%	?	4.2%	-0.2%	4.8%
O=C(Nc1cccc(S(=O)(=O)Nc2ccc(Cl)cc2)c1)c1cc2c(s1)CCCC2	23.1µM*	?	?	-24.7%	8.0%	28.0%
